# Measured values: PubChem BioAssay (NCI)
# About 83,000 compounds went through this panel and 20% of them were active in at least one assay; those are over-represented in the sample as a whole.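 48-hour exposure, single concentration, 96-well plates; percent growth endpoint where 0 means no net growth. Active: below 10.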 Values without a mark were called inactive. Calls of active or inactive are those of the source.
# Tested on: M14 melanoma
# Assay: NCI-60 one-dose screen, 48 h (100 = growth as untreated, 0 = no growth, -100 = all killed)
# Conditions: 10 µM unless noted
# Protocol: Growth inhibition of the M14 human tumor cell line is measured as a screen for anti-cancer activity. Cells are grown in 96 well plates and exposed to the test compound for 48 hours. Compounds are tested at a single concentration, which is 10^-5 M for most compounds. The reported endpoint is percent growth (GI% or GIPRCNT), where numbers from 0 - 100% represent growth inhibition, and numbers from -100% - 0 represent cell death. For example, a value of 40 represents 60% growth inhibition. A value of 0 means no net growth occurred over the course of the experiment. A value of -40 indicates 40% of cells at the beginning of the experiment died by the end of the experiment. A value of -100 means all cells are dead at the end of the experiment.
# NCI-60 Human Tumor Cell Lines Screen was performed using the standard one-dose NCI protocol, which is described in more detail at https://dtp.cancer.gov/discovery_development/nci-60/default.htm.
# Compounds with GIPRCNT values below 10 were considered active. Activity score was based on GIPRCNT using the following formula: […]
# Score is 0 for GIPRCNT values of 100 or above, 50 for GIPRCNT values of 0, and 100 for GIPRCNT values of -100.
row,Structure (SMILES),growth
1,CC(=O)OC[C@H]1OC(Sc2sc(C(=O)c3ccc(Cl)cc3)c(N)c2-c2nc3ccccc3s2)[C@H](OC(C)=O)[C@@H](OC(C)=O)[C@@H]1OC(C)=O (stereo not given in full),89.6%
2,NS(=O)(=O)c1ccc(N=Nc2ccc(-c3nn4cc(-c5ccccc5)nc4s3)cc2)cc1,96.6%
3,COc1ccc(C2CC(c3ccc(Nc4nc(Nc5ccc(F)cc5)nc(Nc5ccc(Cl)cc5)n4)cc3)=NN2C(C)=O)cc1 (stereo not given),104%
4,c1ccc2c(c1)Nc1ccncc1S2,95.1%
5,Nc1nn(C(=O)Nc2ccc(Cc3ccccc3)cc2)c2ccc(Cl)cc12,37.2%
6,CCOC(=O)Nc1ccc(C(=O)/C=C/c2ccccc2)cc1,79.2%
7,CCN(CC)CCNC(=O)c1cn2ncnc(Oc3ccc(NC(=O)Nc4ccc(Cl)c(C(F)(F)F)c4)cc3)c2c1C,-83.3% (active)
8,CCN(CC)c1ccc(C2=NN(C(C)=O)C(c3cc(OC)c(OC)c(OC)c3)C2)cc1 (stereo not given),-28.8% (active)
9,Cc1ncc(C(=O)Nc2ccc(CN3CCN(C)CC3)c(C(F)(F)F)c2)cc1C#Cc1ccc(N)nc1,-56.8% (active)
10,CN(C)CCNc1nc2ccccc2c2c(=O)c3cc(F)ccc3sc12,-77.9% (active)
11,COc1ccc(NC2=C(Br)C(=O)C(C)=C(C)C2=O)cc1,97%
12,O=C1CN(CCN2CC(=O)N(Cc3ccccc3)C(=O)C2)CC(=O)N1Cc1ccccc1,109%
13,Oc1ccc(CCl)c2cccnc12,61.6%
14,O=C1c2cccc3cccc(c23)C(=O)N1Nc1nc(NC2CCCCC2)nc(N2CCOCC2)n1,95.4%
15,C(=N/Nc1ncnc2nc[nH]c12)/c1ccccn1,14.2%
16,COc1ccc2c(c1OC)C(=O)O[C@H]2[C@H]1c2c(cc3c(c2OC)OCO3)CCN1C,94.8%
17,N#Cc1ccc(NC(=O)c2sc3nc4c(cc3c2N)C(=O)CCC4)cc1,106%
18,COc1c(B(O)O)cc(C)cc1-c1nc2ccc3[nH]ncc3c2c2c1CCCC2,97.4%
19,C=C(C)C1CCC2(C)OC2C1 (stereo not given),108%
20,O=c1c2cc(F)ccc2sc2c(NCCCNCCO)nc3ccc(F)cc3c12,8.53% (active)

row,Structure (SMILES),growth
1,CCOC(=O)Cn1c(C)c(/C=N/NC(=O)c2cc3c(ccc4ccccc43)o2)c2ccccc21,16.8%
2,C/C(=C\C(=O)c1ccc(Cl)cc1)c1ccc(Cl)cc1,104%
3,CN1CCN(c2ccc(-c3cc4c(Nc5ccc(F)c(Cl)c5)ncnn4c3)cn2)CC1,83.8%
4,O=C(CSc1nc2ccccc2[nH]1)Nc1cccc(Cl)c1,105%
5,c1ccc2c(-c3nc(-c4c[nH]c5ccncc45)cs3)c[nH]c2c1,-69.7% (active)
6,CN1CCN(c2ccc(-c3ccc4ncc(C#N)c(Nc5ccc(F)c(Cl)c5)c4c3)cn2)CC1,30.5%
7,O=c1ccc(N=Nc2ccccc2)ccc1Cl,46.6%
8,N#Cc1cccc(NC(=O)c2cc(-c3ccc(F)cc3F)ccc2O)c1,23.6%
9,CC(=O)O.CN1[CH-]N(Cc2ccc(C#N)cc2)c2ccccc21.[Ag+],100%
10,Nc1nc(-c2cccc3ccccc23)cc2ccccc12,-29.5% (active)
11,Brc1c[n+](Cc2ccc3ccccc3c2)cn1Cc1ccc2ccccc2c1,1.8% (active)
12,CC1=C([Se]CC(OC(=O)[C@@H](CSSC(C)(C)C)NC(=O)OC(C)(C)C)C(=O)NC(C)(C)C)C(=O)c2ccccc2C1=O (stereo not given in full),-84.8% (active)
13,C#Cc1cccc(NC(=O)c2ccc(NC(=O)C=C)cc2)c1,86.3% [8.25 µM]
14,Cc1ccc(-c2nc(N3CCN(CC(=O)Nc4ccc(Cl)c(C(F)(F)F)c4)CC3)c3ccccc3n2)cc1,95.7%
15,COc1ccc(CN2c3ccccc3Sc3ccccc32)c(F)c1,11.2%
16,COc1ccc(-c2nnc(COc3ccc(Cl)cc3Cl)o2)cc1OC,45%
17,COC1=C(C)C(=O)c2c(c(CCCl)c3n2CCC3O)C1=O (stereo not given),-14.3% (active)
18,Cc1ccc(-c2cnc3sc(C(=O)NCCc4ccccc4)c(C)n23)cc1,91.9%
19,c1ccc(Nc2cc(-c3cccnc3)[nH]n2)cc1,117%
20,O=C(CCOCCNC(=O)COc1ccc2c(c1)OCC(c1ccc(F)cc1)C2=O)NCCCC(O)(P(=O)(O)O)P(=O)(O)O (stereo not given),109%
